TMEM16A act = mouse TMEM16A channel activation, primary screen; HEK293 TMEM16A/YFP-H148Q/I152L, iodide quench fluorescence; stronger effect = lower value; B-score at 10 µM; 0.3% of 340,000 active; AID 623877;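 active = fluorescence-ratio B-score plate-corrected deviation score at least 3 library SD below zero, with starting fluorescence score within 5 deviations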;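 also: channel opened by trigger with iodide after compound preincubation; score built on the fluorescence ratio of max minus min over baseline; more negative score means more quench and so TMEM16A activation or potentiation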
CHT block = human CHT choline transport inhibition; CHT-expressing cells, membrane potential dye, choline response; stronger effect = lower value; B-score at 10 µM; AID 488975; 0.86% of 310,000 active;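 active = B-score over 3 SD under the library average, and starting fluorescence ratio not unusually high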;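 also: choline stimulus applied at its EC90 after an EC20 pre-addition; B-score computed on integrated fluorescence ratio after choline addition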
Target sequence (Q9GZV3 whole entry, looked up): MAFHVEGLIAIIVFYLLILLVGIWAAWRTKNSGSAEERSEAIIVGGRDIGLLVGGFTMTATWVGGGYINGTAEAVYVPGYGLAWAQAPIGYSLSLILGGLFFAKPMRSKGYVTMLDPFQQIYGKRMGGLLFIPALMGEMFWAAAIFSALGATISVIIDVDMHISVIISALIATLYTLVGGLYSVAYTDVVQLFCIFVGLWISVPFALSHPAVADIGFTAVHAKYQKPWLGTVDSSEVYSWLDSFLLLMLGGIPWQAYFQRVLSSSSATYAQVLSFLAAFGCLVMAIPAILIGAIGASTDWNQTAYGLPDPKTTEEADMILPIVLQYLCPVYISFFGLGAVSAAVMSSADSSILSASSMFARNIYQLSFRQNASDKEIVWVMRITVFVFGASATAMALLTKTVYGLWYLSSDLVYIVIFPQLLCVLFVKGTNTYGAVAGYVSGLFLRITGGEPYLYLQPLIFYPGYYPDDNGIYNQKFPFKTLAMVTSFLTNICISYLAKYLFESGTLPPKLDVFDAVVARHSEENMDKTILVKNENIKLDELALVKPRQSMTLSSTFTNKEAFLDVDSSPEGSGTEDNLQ
CHT PAM = allosterically activates the human high affinity choline transporter | Q9GZV3 | CHT-expressing cells, membrane potential dye, choline EC20; stronger effect = higher value; LV-AA mutant CHT in HEK293 cells | B-score at 10 µM | 0.49% of 310,000 active | AID 488977;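 active = initial fluorescence not abnormally high and integrated response B-score, plate-corrected, over 3 SD above library mean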
ANO1 block = inhibitors of mouse TMEM16A calcium-activated chloride channel; 1.2% of 310,000 active; HEK293 TMEM16A/YFP iodide influx fluorescence, ionomycin; normalized B-score (activity score, 25-100; higher = stronger inhibition) at 10 µM; Q8BHY3;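 active = ratio plate-corrected score three or more library SD toward inhibition, starting fluorescence score within five deviations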;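 also: score derived from kinetic fluorescence span divided by baseline fluorescence per well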
TMEM16A reconf = TMEM16A (mouse) chloride channel inhibition, re-confirmation | inhibition, % at 10 µM | HEK293 TMEM16A/YFP-H148Q, iodide quench fluorescence; ionomycin added to raise cell calcium | 39% of 2,300 active | shares compounds with ANO1 block;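 active = mean duplicate percent inhibition, scaled so buffer wells are 0 and the reference blocker 100, over three buffer SD above buffer mean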
TMEM16A Ca cntr = calcium mobilization counter-screen hit for TMEM16A inhibitor series | TMEM16A/YFP HEK293, Fluo4 calcium mobilization | 2% of 2,300 active | calcium response (% of ionomycin), % at 10 µM | shares compounds with ANO1 block;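 active = duplicate-averaged calcium signal over 20% of the ionomycin maximum, relative to buffer baseline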;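 also: each well's signal is peak minus trough fluorescence divided by its pre-addition baseline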
YFP-HEK293 quench = acts in parental YFP-HEK293 cells lacking TMEM16A, counter-screen; shares compounds with ANO1 block; iodide YFP quench, ionomycin; YFP ratio F(max-min)/F0 at 10 µM; 2,300 tested, under 10 active;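 active = yellow fluorescent protein signal ratio exceeding the buffer control mean by over 5 SD of those controls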;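 also: ratio is mean of duplicate wells from kinetic YFP trace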
ClC-1 rat inh = selectivity of TMEM16A inhibitors: inhibition of rat ClC-1 chloride channel. CHO ClC-1-YFP, iodide influx fluorescence quench; iodide control reads 0, buffer control 100. shares compounds with ANO1 block. ratio percent, % at 10 µM. 2,300 tested, under 10 active;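 active = duplicate-mean ratio percent above the mean of iodide-only control wells, which defines zero, plus 5 of their SD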;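 also: higher percent means stronger block of ClC-1 iodide influx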
Of the large screens only hits and unclear results are named; the others gave an inactive call (follow-up assays come after a bar, where shown). Only some compounds are listed: those with a hit (about 2.3% of all), similar ones and a draw of the others.

OCCCn1c(-c2ccccc2)csc1=Nc1ccccc1	ANO1 block 100 | TMEM16A reconf 28% | TMEM16A Ca cntr inactive | YFP-HEK293 quench inactive | ClC-1 rat inh inactive
CC(C)(C)c1ccc(Oc2ccc(NC(=O)c3ccco3)cn2)cc1	ANO1 block 100 | TMEM16A reconf 20% | TMEM16A Ca cntr inactive | YFP-HEK293 quench inactive | ClC-1 rat inh inactive
CN(CC(=O)Nc1ccc(Cl)c(C(F)(F)F)c1)C(=O)COC(=O)C1CC2CCCC(C1)C2=O (stereo unspecified)	none (no result: CHT block, CHT PAM, ANO1 block)
COc1ccc(NC(=O)CN(c2cc(C)cc(C)c2)S(=O)(=O)c2c(C)noc2C)cc1	ANO1 block 100 | TMEM16A reconf inactive | TMEM16A Ca cntr inactive | YFP-HEK293 quench inactive | ClC-1 rat inh inactive
Cc1ccc(S(=O)(=O)Nc2ccc(S(=O)(=O)Nc3nccs3)cc2)cc1C	none (no result: CHT block, CHT PAM, ANO1 block)
COc1cc(C(=O)NCC(c2ccccc2)N(C)C)ccc1OCC(=O)N1CCOCC1 (stereo unspecified)	none
COC(=O)[C@H](C)NC(=O)Nc1cc(OC)ccc1OC	none
CCOc1ccc(/C(O)=C2/C(=O)C(=O)N(CCCN3CCOCC3)C2c2ccc(F)cc2)cc1C (stereo unspecified)	none
O=C(NCCCN1CCOCC1)c1nn(-c2ccccc2)c(=O)c2ccccc12	none
COCCn1c(SCC(=O)N2CCCc3ccccc32)nc2c(c1=O)SC(C)C2 (stereo unspecified)	none
CC(C)(C)n1nnnc1C(c1ccc(C(F)(F)F)cc1)N(Cc1ccccc1)Cc1ccco1 (stereo unspecified)	none
O=C(CSc1nc2ccccc2o1)Nc1ccccc1N1CCCCCC1	ANO1 block 25 | TMEM16A reconf inactive | TMEM16A Ca cntr inactive | YFP-HEK293 quench inactive | ClC-1 rat inh inactive
Cc1ccc(S(=O)(=O)N2CCOCC2)cc1C(=O)OCC(=O)N1CCCC1=O	none (no result: CHT block, CHT PAM, ANO1 block)
CSCC[C@H](NC(=O)[C@H]1CC[C@H](CNC(=O)[C@@H](N)Cc2ccccc2)CC1)C(=O)O	none (no result: TMEM16A act)
COC(=O)c1cn(CCOc2ccccc2OC)c2ccccc12	ANO1 block 25 | TMEM16A reconf inactive | TMEM16A Ca cntr inactive | YFP-HEK293 quench inactive | ClC-1 rat inh inactive
CC(NC(=O)c1cccc(OC2CCN(C3CCN(C)CC3)CC2)c1)c1ccccc1 (stereo unspecified)	none
CC(=O)c1ccccc1NC(=O)c1ccc(N2CCCC2=O)cc1	none
CC1CCCC(C)N1C(=O)COC(=O)CNC(=O)c1ccc(Cl)cc1Cl (stereo unspecified)	none
CCCCOC(=O)c1ccc(NC(C)=O)cc1	none
N#CC1=C(N)Oc2c(ccc3cccnc23)C1c1cccnc1 (stereo unspecified)	none
O=C(Nc1ccc(S(=O)(=O)N2CCCC2)cc1)c1ccc(OCC2CCCO2)cc1 (stereo unspecified)	ANO1 block 25 | TMEM16A reconf 20% | TMEM16A Ca cntr inactive | YFP-HEK293 quench inactive | ClC-1 rat inh inactive
CCC(=O)N1c2ccc(S(=O)(=O)NCCc3ccc(OC)c(OC)c3)cc2CC1C (stereo unspecified)	none
COc1ccccc1-c1nnc(SCC(=O)Nc2nc(-c3ccccc3)cs2)n1C	ANO1 block 100 | TMEM16A reconf 18% | TMEM16A Ca cntr inactive | YFP-HEK293 quench inactive | ClC-1 rat inh inactive
N#CC1=C(N)OC2=C(CCc3ccccc32)C1c1ccccc1 (stereo unspecified)	ANO1 block 100 | TMEM16A reconf 52% | TMEM16A Ca cntr inactive | YFP-HEK293 quench inactive | ClC-1 rat inh inactive
O=C(Nn1c(Cc2cccs2)nc2ccccc2c1=O)c1ccc(F)c(F)c1	none
CCOC(=O)/C=c1\s/c(=C\c2ccccc2C)c(=O)n1CC(=O)NCc1ccc2c(c1)OCO2	none
CCC1Sc2ccccc2N(CC(=O)NC2CC2)C1=O (stereo unspecified)	none
Cc1cc(C)c2cc3c(N)c(C(=O)Nc4c(C)[nH]c(=O)[nH]c4=O)sc3nc2c1	none | TMEM16A reconf inactive | TMEM16A Ca cntr 28% | YFP-HEK293 quench inactive | ClC-1 rat inh inactive
CCOC(=O)c1ccc(S(=O)(=O)N2CCN(C3CC(=O)N(c4ccc(OC)cc4)C3=O)CC2)cc1 (stereo unspecified)	none (no result: CHT block, CHT PAM, ANO1 block)
